Experimental findings from ChEMBL document CHEMBL4513216, “Probing the Open Global Health Chemical Diversity Library for Multistage-Active Starting Points for Next-Generation Antimalarials” (ACS Infect Dis, 2020) are described below.

Among all 69,000 compounds or so, about 8,600 (12%) showed an effect of 50% or more. Many of the other results were omitted from the sample, so strong results are more common in it than they were.

This assay has as its system Plasmodium berghei. The assay is described as follows: Screen against P. berghei liver stage (PbLuc), transformed with Luciferase, at 10uM. The format is functional, HepG2. To be noted: tested at 10 uM.
Take `CCCc1nc(CN2CCCCC2Cn2cncn2)cs1` (configuration not stated): the INHIBITION is recorded as 30.6%.

Turning to `COC1CCCN(C(=O)NCC(F)F)C1` (configuration not stated), the INHIBITION was determined as 26.4%. Under `CCN(CCC1CCN(C(=O)NCc2nncn2CC)CC1)CC1CC1` stands -38.2%; under `Cc1noc(C)c1CN1CC[C@H]2OCC[C@@H](C(=O)N3CCCO3)[C@@H]2C1`, 34.1%; under `CCC(O)CN(CC(=O)Nc1cc(C)no1)c1ccccc1` (configuration not stated), 16.8%. On to `O=C(CNc1cc(-n2cnnn2)ccc1F)Nc1ccccc1Cl`, for which the INHIBITION is listed as 41.4%. In the case of `Cc1nc(CN2CCCN(CCCc3ccccc3)CC2)no1`, the INHIBITION was -34.8%. Regarding `COCCNc1ncc(-c2onc(C)c2C)c(-c2ccco2)n1`, the INHIBITION amounted to 31.85%.

On to `Cc1nc(C)n(C2CCCN(C(=O)c3cncnc3C)C2)n1` (configuration not stated), for which the INHIBITION is 1.563%. In the case of `CCC(=O)N1CCN(c2ncnc3c(C)nn(C)c23)CC1`, the INHIBITION is on record as 50.7%. Under `N#Cc1cccc(CN2Cc3nccn3CC(CN3CCCC3)C2)c1` (configuration not stated) stands -13%. Take `Cc1nc(-c2cccnc2)ncc1C(=O)N1CCC(c2ncc[nH]2)CC1`: the INHIBITION was 21.6%.

On to `O[C@H]1[C@H](n2cc(-c3ccccn3)nn2)c2ccccc2C12CCNCC2`, for which the INHIBITION was found to be -110%. As to `COCCC(=O)N1CCCC(c2n[nH]cc2C)C1` (configuration not stated), the INHIBITION is reported as 36%.

Take `Cn1cc(C2CCCN2C(=O)CCn2c(=O)oc3ccccc32)cn1` (configuration not stated): the INHIBITION is reported as -13.7%. For `CCOC1COC2(CCN(Cc3ccc(C)c(C)c3)CC2)C1` (configuration not stated) the value was 30.9%. Turning to `CN(C)CC1(O)CCCN(c2ccnc3c(C(F)(F)F)cccc23)C1` (configuration not stated), the INHIBITION is 7.24%. `Cc1ccnc(C2CCCN2C(=O)CN(C)C)n1` (configuration not stated): the INHIBITION came out at -16.5%. `CCc1nc(C2CCCN2C(=O)c2nccnc2N)no1` (configuration not stated): the INHIBITION is given as -3.18%. Consider `CN1C[C@H](c2ccccc2)[C@H]2CN(C(=O)Cc3ccc(O)cc3)CC[C@H]21`, for which the INHIBITION is 27.35%.

For the molecule `CCCNC(=O)c1cccc2ncccc12`, the INHIBITION was found to be 26.7%. As for `COCCN1CCCC1Cn1nc(C)cc1C` (configuration not stated), the INHIBITION was 32.3%.

With `Cn1cccc1-c1cc(C(=O)NCCCc2csc(N)n2)[nH]n1`, the INHIBITION turned out to be 35%.

For `COCC(NC1CCN(CC(C)C)CC1)c1ccnn1C` (configuration not stated), the INHIBITION came to -1.49%. For `CCSCCC(=O)N1CCc2[nH]nc(COc3ccccc3)c2C1`, the INHIBITION came to 10.9%. Take `Cc1occc1C(=O)Nc1cnn(CCN2CCOCC2)c1`: the INHIBITION is recorded as -16.565%.

Consider `Cc1noc(CN2CCCC(Cn3nc(C)nc3C)C2)n1` (configuration not stated), for which the INHIBITION turned out to be 27.8%.

As for `COC(=O)Cn1c(=O)[nH]c2cn(-c3ccc(F)cc3)c(=O)n21`, the INHIBITION was 31%. As for `CC(C)Cc1nnc2sc(-c3cc(C(C)C)n[nH]3)nn12`, the INHIBITION is reported as 46.6%. On to `Cc1ccc(C(=O)N(Cc2ccc(F)cc2)C2CC2)c(=O)[nH]1`, for which the INHIBITION was -37.8%. Turning to `Cc1noc(C2CCN(Cn3cc(Br)cn3)CC2)n1`, the INHIBITION is -47%. For `CCc1noc(CS(=O)(=O)C/C=C/c2ccccc2)n1` the value was 12.4%; for `C[C@H](c1ccc(F)cc1)n1c(C2CCN(C)CC2)n[nH]c1=O`, 76.8%; for `c1coc(CN2CC[C@@H]3O[C@@H](COCc4ccncc4)CC[C@@H]32)c1`, 0.164%. For `Cc1cc(C)c2ncc(C#N)c(NC3CCN(CC(N)=O)CC3)c2c1` the value was -5.705%; for `Cc1noc(CCCNC(=O)N2CCc3ccccc3C2CO)n1` (configuration not stated), 14.4%; for `CCOc1cccc(C(=O)Nc2ccncc2)c1`, 50.3%. Regarding `COc1ccc(OCC(=O)NS(=O)(=O)c2ccc(Br)s2)cc1`, the INHIBITION is listed as 60.9%. For the molecule `Cn1ncc2c1C(COCC1CC1)CN(Cc1ccc(F)cc1)C2` (configuration not stated), the INHIBITION is given as -5.69%. Under `COc1ccc(CNC(Cc2ccsc2)c2ccc(C)cn2)c(OC)c1` (configuration not stated) stands 68.4%; under `c1ccc(-c2nnc3sc(CCN4CCCCCC4)nn23)cc1`, 30.8%; under `CSc1ncccc1C(=O)NCCC(O)c1ccco1` (configuration not stated), 53.2%. Under `Oc1nnc(-c2cccs2)c2sc(N3CCCC3)nc12` stands 47.7%; under `O=C(Cc1csc(-c2ccccc2)n1)N[C@@H](C(=O)O)c1ccccc1`, -3.11%; under `O=C(Nc1ccc(Cl)cc1)c1nn(C2CCS(=O)(=O)C2)c2c1CCCC2` (configuration not stated), 26.7%. For `Cc1ccoc1C(=O)N1CCC(n2cc(CO)nn2)CC1` the value was -37.8%.

With `Cn1ccnc1CN1CCCN(C(=O)CC(C2CC2)C2CC2)CC1`, the INHIBITION is given as 50.3%. As for `CC(C)(C)CN[C@@H]1CO[C@H](CNC(=O)Nc2ccccc2)[C@H]1O`, the INHIBITION turned out to be 41.1%. As for `CC(=O)c1cc2ncc(C(=O)NC3CCCC3)cc2[nH]1`, the INHIBITION stood at 8.52%. For `O=C(NCc1cc[nH]n1)NCC(O)c1ccc(F)c(F)c1` (configuration not stated), the INHIBITION is on record as -48.4%.

In the case of `O=C(c1ccncc1)N1CCCC1C1CCN(Cc2ccccc2)CC1` (configuration not stated), the INHIBITION amounted to 51.1%.

Consider `Cc1nc(C)n(C2CCCN(C(=O)CCOCC(C)C)C2)n1` (configuration not stated), for which the INHIBITION came to 7.27%. Consider `CCCc1nc(N(C)CCN2CCCCCC2)c2cnn(C)c2n1`, for which the INHIBITION is listed as 53%.

As for `O=C(c1ccc[nH]1)N1Cc2nccn2CC(COc2cccnc2)C1` (configuration not stated), the INHIBITION is 3.58%. Under `CN(C)c1ccc(C(CNS(=O)(=O)c2cccs2)N2CCCC2)cc1` (configuration not stated) stands 67.6%.

With `CC(C)c1cc(C(=O)N(C)Cc2cccc3ncccc23)n(C)n1`, the INHIBITION was 67.2%. For `COc1ccc(CCNC(=O)NCC(O)c2cccc(F)c2)cc1` (configuration not stated) the value was 12.7%.

On to `Cc1ccc(C(=O)N2CCC3(CC2)CCN(Cc2ccccn2)C3=O)o1`, for which the INHIBITION was found to be 52.2%. As to `Cc1ccc(C)n1C(C)C(=O)N1CCCN(Cc2cscn2)CC1` (configuration not stated), the INHIBITION is reported as 26.55%.

For the molecule `O=C1NC(c2ccccc2)=N[C@@]12CC[C@@H]1CN(Cc3cccnc3)C[C@@H]12`, the INHIBITION is recorded as 33%. For `Cc1cnccc1CN(C)C(=O)c1ccc(Cn2cnnn2)cc1` the value was 54.9%. For the molecule `COc1cccc(CC(=O)N2CCc3ncnc(NCCO)c3CC2)c1`, the INHIBITION amounted to 64%.

As to `CC1CCN(c2ncc(C#N)c(N)n2)CC1`, the INHIBITION is on record as -10.3%. As to `Cc1cccnc1CC(C)Nc1ncc(C)c(N(C)C)n1` (configuration not stated), the INHIBITION amounted to 27.9%.

On to `CCc1nccn1C1CCCN(C(=O)c2csc(C3CC3)n2)C1` (configuration not stated), for which the INHIBITION is recorded as -4.16%. `CN(CCCc1cnn(C)c1)Cc1cc2n(n1)CCCNC2`: the INHIBITION is 49.4%. Under `FC(F)CN1CCC(NCc2ccc(-n3cccn3)nc2)CC1` stands 48.2%; under `Cc1ccc(Nc2nccc(C3CN(C(C)C)C3)n2)nc1`, 61.7%. As for `O=C(C1CCCC1)N1C[C@@H]2CCN(c3cnccn3)C[C@@H]2C1`, the INHIBITION is on record as 16.1%. `CN(Cc1cccc(-n2cccn2)c1)Cc1cccs1`: the INHIBITION is -29%. Take `Cc1ccc(N2CCC3(CC2)CC(OCC(C)C)C3)nn1`: the INHIBITION turned out to be 31.2%. Under `CN(C)CCOCC1CN(Cc2ccsc2)Cc2nnn(C)c21` (configuration not stated) stands 38.2%.

Consider `Nc1cc2c(nn1)CCN(C(=O)Cc1ccc3c(c1)CCCC3)C2`, for which the INHIBITION was found to be 8.4%. `COc1c(NS(=O)(=O)c2ccc(F)c(C)c2)c(C)nn1C`: the INHIBITION is given as 29.6%. With `CCNC(=O)N1CCC(Nc2nccc(NCC)n2)CC1`, the INHIBITION is on record as 20.4%. Regarding `Cc1cc(S(C)(=O)=O)c(C)c(S(=O)(=O)N2CCCC(C)C2)c1` (configuration not stated), the INHIBITION worked out at 63%. In the case of `Cc1cccc(CNC(=O)CNc2cc(CO)ccc2Cl)c1`, the INHIBITION was determined as 14.2%. For `CCC(C)N(Cc1cccnc1)Cc1cc2c(cc1OC)OCO2` (configuration not stated), the INHIBITION was determined as -19.8%.

For `O=C(CC1CC1)N1CCn2cc(Cn3cccn3)nc2C1`, the INHIBITION is on record as 42.7%. Under `Cc1csc(C(C#N)C(=O)NCc2ccccc2)n1` (configuration not stated) stands 52.6%; under `Cc1ccccc1CC(=O)N1CCOCC1c1c(C)n[nH]c1C` (configuration not stated), 41.65%; under `CCC(O)CN1CCN(C(=O)C2(c3ccc(C)c(OC)c3)CC2)CC1` (configuration not stated), -6.34%.

In the case of `COc1ccccc1C(N)CC(C)C` (configuration not stated), the INHIBITION is given as 48.3%.

Consider `CCc1ccc(CNC(=O)N2CCN(Cc3cc(C)on3)CC2)s1`, for which the INHIBITION worked out at 7.12%. `CN1[C@@H]2CC[C@H]1CN(c1cc(Sc3cccs3)nc(N)n1)CC2`: the INHIBITION stood at 49.2%.

Regarding `CCCOc1ccc2c(c1)OCC(CNC1CCc3ncnn3C1)=C2` (configuration not stated), the INHIBITION was determined as 42.1%. Take `CN1CCCC(NC(=O)c2ccc(C(=O)c3cc[nH]c3)cc2)C1` (configuration not stated): the INHIBITION is 44.2%. For the molecule `CCc1ccc(NC(=O)N2C[C@@H]3C[C@H](C(=O)N4CCCC4)[C@H](C2)O3)cc1`, the INHIBITION is 45.4%. For `CN(C)C(=O)N1CC[C@H]2[C@H]1CCN2c1nncs1` the value was 2.4%. As to `Cc1cnn(CC2CCCN2Cc2noc(C(C)(C)C)n2)c1` (configuration not stated), the INHIBITION turned out to be -9.37%. For the molecule `CN(Cc1ccon1)C(=O)C1CC(=O)N(Cc2cccnc2)C1` (configuration not stated), the INHIBITION amounted to -49.3%. For `OC12CCC(CC1)N(Cc1ccc(F)cc1)C2CN1CCOCC1` (configuration not stated) the value was 9.36%; for `CN(CCCc1cnn(C)c1)C(=O)C1CCN(C(=O)C2CCC2)CC1`, 38.7%; for `Cc1nc(CN2CCCC(N(C)CCOCC(F)(F)F)C2)no1` (configuration not stated), -13.5%. For `Cc1ccc(C(=O)NCc2cccnc2-n2cncn2)cc1S(C)(=O)=O` the value was 17.2%; for `O=C(c1ccco1)N1CC[C@@H]2O[C@@H](COCCN3CCCC3)CC[C@@H]21`, 83.5%.

Take `CN1CCc2[nH]cnc2C12CCN(Cc1ccc3nsnc3c1)CC2`: the INHIBITION was 33.4%. For `COc1ncccc1CNCc1c(C(C)C)nn(C)c1Cl` the value was 21.7%; for `CC(C)CN1CCCn2nc(CNC(=O)CCN)cc2C1`, 16.6%; for `O=C(Cc1ccccn1)N1CCC2(CC1)CN(c1ncccn1)CCO2`, 27.6%. With `Cc1nc(S(=O)(=O)N2CCSC3(CCCCC3)C2)cn1C`, the INHIBITION amounted to -12.1%. In the case of `COc1ncc(-c2cc(-c3ccn(C)c3)nc(N)c2C#N)cn1`, the INHIBITION amounted to 29.4%. Regarding `CNC(=O)C1CN(C(=O)c2ccccc2)Cc2cn(C)nc21` (configuration not stated), the INHIBITION came out at 18.9%. Under `Cc1c(F)cccc1S(=O)(=O)NCCN` stands 4.3%. Take `O=C(NCc1ccco1)[C@H]1C[C@H]2OCC[C@H]2N(C(=O)c2ccncc2)C1`: the INHIBITION is -15.5%.

As to `CC(C)CNC(=O)CN1C=Nc2ccccc2S1(=O)=O`, the INHIBITION is reported as 56.1%. As for `N#Cc1ccc(C(=O)N(Cc2ccncc2)C2CC2)cc1`, the INHIBITION is reported as -19.4%.
